From the supplement of paper PMC3414501
Where a name gives a salt, the structure may show the parent alone.

Experiments:
[1] = system: S. cerevisiae SK1 pCDA2-eGFP (USY613), sporulating; assay: CDA2-GFP sporulation assay sensitivity score (z-score vs DMSO controls); higher = stronger inhibition of sporulation, active = hit call of the paper;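 further: active if sensitivity score above 5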
[2] = system: S. cerevisiae NKY1551 his4x/his4B, sporulating; assay: HIS4 meiotic recombination assay sensitivity score (z-score vs DMSO controls); higher = stronger inhibition of sporulation/recombination, active = hit call of the paper;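 further: active if sensitivity score above 5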
[3] = system: S. cerevisiae AD1-9 (efflux-pump deficient), vegetative growth in YPD; assay: growth sensitivity score (doubling time z-score vs DMSO controls); higher = slower growth, strongly negative scores also mark growth inhibition (complete suppression), active = hit call of the paper
Procedure, shortened: (§1)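 Saccharomyces cerevisiae strains BY4741 and AD1-9 were seeded in rich medium in microtiter plates at an OD600 of 0.065. Compounds were added at a 1:100 dilution of DMSO stock. Optical density was read every 15 min for 24 hours on a Tecan GENios reader. Average doubling time was the time taken to reach a set generation point divided by generation number, and the growth sensitivity score was (compound mean − DMSO-control mean)/DMSO-control SD, using eight DMSO controls per experiment.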

[4] = system: S. cerevisiae BY4741 (wild-type), vegetative growth in YPD; assay: as above
Procedure, shortened: as §1

| SMILES | CDA2-GFP sporulation assay sensitivity score [1] | HIS4 meiotic recombination assay sensitivity score [2] | growth sensitivity score [3] | growth sensitivity score [4] |
| --- | --- | --- | --- | --- |
| NC(=O)OCC(COC(N)=O)c1ccccc1 [Felbamate] (stock concentration (mM, diluted 1:100): 14) | -0.27 (inactive) | -0.45 (inactive) | -0.62 (inactive) | -0.94 (inactive) |
| COc1cc2c(cc1OC)C(=O)C(CC1CCN(Cc3ccccc3)CC1)C2 (centres undefined) [Donepezil] (stock concentration (mM, diluted 1:100): 9.1) | 4.44 (inactive) | 0.42 (inactive) | 3.1 (active) | 2.75 (active) |
| Cc1cn([C@H]2C=C[C@@H](CO)O2)c(=O)[nH]c1=O [Stavudine] (stock concentration (mM, diluted 1:100): 10) | -1.16 (inactive) | -1.75 (inactive) | 0.68 (inactive) | 0.1 (inactive) |
| CCOC(=O)C1=C(C)NC(C)=C(C(=O)OCC)C1c1ccccc1/C=C/C(=O)OC(C)(C)C [Lacidipine] (stock concentration (mM, diluted 1:100): 10) | 6.44 (inactive) | 0.32 (inactive) | 10.2 (active) | -1.71 (inactive) |
| CC[C@H](C)C(=O)O[C@H]1CCC=C2C=C[C@H](C)[C@H](CC[C@@H]3C[C@@H](O)CC(=O)O3)[C@H]21 [Mevastatin] (stock concentration (mM, diluted 1:100): 10) | 0.51 (inactive) | 1.32 (inactive) | 130 (active) | 2.89 (active) |
| O=C(CCCN1CCC(O)(c2ccc(Cl)cc2)CC1)c1ccc(F)cc1 [Haloperidol] (stock concentration (mM, diluted 1:100): 10) | 8.19 (active) | 7.67 (active) | 22.7 (active) | 5.41 (active) |
| Oc1ccc(/C=C/c2cc(O)cc(O)c2)cc1 [Resveratrol] (stock concentration (mM, diluted 1:100): 10) | 5.86 (inactive) | 1.16 (inactive) | -0.99 (inactive) | -0.21 (inactive) |
| CN1CCN2c3ncccc3Cc3ccccc3C2C1 (centres undefined) [Mirtazapine] (stock concentration (mM, diluted 1:100): 10) | 12.7 (inactive) | 3.31 (inactive) | 2.89 (active) | -0.03 (inactive) |
| CN(C)CCCSc1ccccc1NC(=O)/C=C/c1ccccc1 [Cinanserin] (stock concentration (mM, diluted 1:100): 10) | 1.28 (inactive) | 7.73 (active) | 41.8 (active) | 1.35 (inactive) |
| Nc1nc(O)c2ncn(CCC(CO)CO)c2n1 [Penciclovir] (stock concentration (mM, diluted 1:100): 10) | 0.81 (inactive) | -0.35 (inactive) | -0.22 (inactive) | -0.88 (inactive) |
| C[C@]12C=CC(=O)C=C1CC[C@@H]1[C@@H]2[C@@H](O)C[C@@]2(C)[C@H]1CC[C@]2(O)C(=O)COC(=O)CCC(=O)O (stock concentration (mM, diluted 1:100): 10) | -0.32 (inactive) | -0.86 (inactive) | -0.63 (inactive) | -0.61 (inactive) |
| CN1CCN(c2c(F)cc3c(=O)c(C(=O)O)cn4c3c2SCC4)CC1 [Rufloxacin hydrochloride] (stock concentration (mM, diluted 1:100): 10) | -0.17 (inactive) | -0.04 (inactive) | 17.4 (active) | -0.18 (inactive) |
| CS(=O)(=O)c1ccc(-c2cc(Br)sc2-c2ccc(F)cc2)cc1 (stock concentration (mM, diluted 1:100): 10) | 12.1 (inactive) | 1.98 (inactive) | 8.97 (active) | -0.63 (inactive) |
| CC1(C)C[C@@H]1C(=O)N/C(=C\CCCCSC[C@H](N)C(=O)O)C(=O)O [Cilastatin] (stock concentration (mM, diluted 1:100): 9.4) | -1.2 (inactive) | -0.68 (inactive) | -1.86 (inactive) | -0.97 (inactive) |
| O=c1n(CCCN2CCN(c3cccc(Cl)c3)CC2)nc2ccccn12 [Trazodone hydrochloride] (stock concentration (mM, diluted 1:100): 10) | 5.45 (inactive) | -0.45 (inactive) | -3.23 | 0.24 (inactive) |
| CCN1CCN(c2cc3c(cc2F)c(=O)c(C(=O)O)cn3C2CC2)CC1 [Enrofloxacin] (stock concentration (mM, diluted 1:100): 10) | 2.66 (inactive) | 1.36 (inactive) | 37.5 (active) | 3.15 (active) |
